{
  "source": "the supplement of paper PMC3334620",
  "note": "Over roughly 33,000 sequences, “E-score (-0.5 to 0.5)” has its median near -0.013; the highest 2% begin near 0.3. The full list was thinned out, with the highest values kept by preference.",
  "data": [
    {"target": "T1, Msn1 (UniProt P22148)", "T1 sequence": "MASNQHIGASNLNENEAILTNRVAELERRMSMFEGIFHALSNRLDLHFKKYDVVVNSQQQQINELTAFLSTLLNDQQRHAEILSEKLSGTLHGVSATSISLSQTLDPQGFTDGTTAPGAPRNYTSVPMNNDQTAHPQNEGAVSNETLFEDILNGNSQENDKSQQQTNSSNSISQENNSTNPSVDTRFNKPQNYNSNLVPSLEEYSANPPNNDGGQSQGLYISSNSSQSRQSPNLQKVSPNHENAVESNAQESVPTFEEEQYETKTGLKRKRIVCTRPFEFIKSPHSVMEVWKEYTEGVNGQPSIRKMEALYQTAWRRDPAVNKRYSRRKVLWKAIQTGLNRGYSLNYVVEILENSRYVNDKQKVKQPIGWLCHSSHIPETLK", "experiment": "PBM E-score (8-mer binding enrichment) (E-score (-0.5 to 0.5)); higher = stronger / more preferred TF binding", "conditions": "protein concentration: 200 nM; construct: GST-full length", "experimental": "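Universal 'all 10-mer' protein binding microarrays (Agilent AMADID 015681) probed with GST-tagged S. cerevisiae TFs (full-length or DBD) made by in vitro transcription/translation (PURExpress), about 100-200 nM. Bound TF was detected with fluorescent anti-GST. Each ungapped 8-mer (which stands for itself and its reverse complement) is scored by the PBM enrichment score (E-score), a modified Wilcoxon-Mann-Whitney statistic from -0.5 to +0.5, computed with the Universal PBM Analysis Suite. Scale: above 0.35 generally sequence-specific binding.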", "values": [
      {"sequence": "CACGCCAC", "PBM E-score": -0.127},
      {"sequence": "AATTGTCC", "PBM E-score": 0.488},
      {"sequence": "TCTTTCCA", "PBM E-score": -0.0394},
      {"sequence": "AGAACAAT", "PBM E-score": 0.0106},
      {"sequence": "AATTTGTC", "PBM E-score": 0.488},
      {"sequence": "CACTTTCC", "PBM E-score": -0.221},
      {"sequence": "TATGGAAA", "PBM E-score": 0.071},
      {"sequence": "TAACATAA", "PBM E-score": 0.214},
      {"sequence": "AGCCTGTG", "PBM E-score": -0.221},
      {"sequence": "ATGACAAT", "PBM E-score": 0.365},
      {"sequence": "AGCCCCGC", "PBM E-score": -0.0507},
      {"sequence": "GCAAGAAA", "PBM E-score": 0.0128},
      {"sequence": "AGACATCG", "PBM E-score": 0.226},
      {"sequence": "ATCACGAC", "PBM E-score": 0.117},
      {"sequence": "CCAAAAAC", "PBM E-score": 0.0933},
      {"sequence": "CGTCTTAA", "PBM E-score": 0.0585},
      {"sequence": "GCCAAAGC", "PBM E-score": -0.0464},
      {"sequence": "GCGGGACA", "PBM E-score": 0.359},
      {"sequence": "CGTGTCCC", "PBM E-score": 0.437},
      {"sequence": "TAGACTAA", "PBM E-score": -0.0893},
      {"sequence": "ACTTCCAG", "PBM E-score": -0.219},
      {"sequence": "CTACAATC", "PBM E-score": 0.0383},
      {"sequence": "CAAGTCCG", "PBM E-score": 0.0478},
      {"sequence": "GACAGACA", "PBM E-score": 0.414},
      {"sequence": "CTCGACAG", "PBM E-score": -0.14},
      {"sequence": "GCGGCCGA", "PBM E-score": -0.0302},
      {"sequence": "CACAAGAA", "PBM E-score": 0.105},
      {"sequence": "ATTTAATG", "PBM E-score": 0.202},
      {"sequence": "GGATGTCA", "PBM E-score": 0.305},
      {"sequence": "TAGATTCA", "PBM E-score": -0.192},
      {"sequence": "TAGGACCA", "PBM E-score": 0.202},
      {"sequence": "CAAGACAA", "PBM E-score": 0.367},
      {"sequence": "GAGACATA", "PBM E-score": 0.448},
      {"sequence": "CAGGACCA", "PBM E-score": -0.0434},
      {"sequence": "AACTTGAG", "PBM E-score": -0.212},
      {"sequence": "TGTCCAAA", "PBM E-score": 0.473},
      {"sequence": "CGGGGGCA", "PBM E-score": -0.318},
      {"sequence": "GGGACTGA", "PBM E-score": -0.182},
      {"sequence": "AGTAGGGG", "PBM E-score": -0.202},
      {"sequence": "TATAAAAA", "PBM E-score": 0.318},
      {"sequence": "GTGGACTA", "PBM E-score": 0.144},
      {"sequence": "GCTCCCAC", "PBM E-score": -0.135},
      {"sequence": "ATGTCCTC", "PBM E-score": 0.481},
      {"sequence": "ATGAGCAT", "PBM E-score": 0.017},
      {"sequence": "AGATTGTG", "PBM E-score": -0.0281},
      {"sequence": "CAAGATAA", "PBM E-score": 0.324},
      {"sequence": "CCGAGATC", "PBM E-score": 0.0634},
      {"sequence": "ATGAGACG", "PBM E-score": -0.109},
      {"sequence": "ACATTGTG", "PBM E-score": 0.207},
      {"sequence": "ACAAATAT", "PBM E-score": 0.404},
      {"sequence": "TACATTAA", "PBM E-score": 0.277},
      {"sequence": "TCCACGGA", "PBM E-score": 0.299},
      {"sequence": "ATTTACTA", "PBM E-score": 0.206},
      {"sequence": "ATCCATAA", "PBM E-score": 0.124},
      {"sequence": "ACGACTCC", "PBM E-score": -0.181},
      {"sequence": "ATGTCTTC", "PBM E-score": 0.293},
      {"sequence": "CTGGCAGC", "PBM E-score": -0.271},
      {"sequence": "CTTCATCA", "PBM E-score": -0.143},
      {"sequence": "CAGAATGC", "PBM E-score": -0.094},
      {"sequence": "GCATGCCC", "PBM E-score": 0.101},
      {"sequence": "AAGTGATA", "PBM E-score": -0.052},
      {"sequence": "AGCTTTCC", "PBM E-score": -0.198},
      {"sequence": "CATGTCAA", "PBM E-score": 0.236},
      {"sequence": "AGCTTGAT", "PBM E-score": -0.0595},
      {"sequence": "AGACAAGC", "PBM E-score": 0.307},
      {"sequence": "AAGTCCTA", "PBM E-score": 0.409},
      {"sequence": "AATAGGAT", "PBM E-score": 0.157},
      {"sequence": "CTGTGAAA", "PBM E-score": 0.2},
      {"sequence": "AGTGTCCG", "PBM E-score": 0.179},
      {"sequence": "CAAGTCCC", "PBM E-score": 0.148},
      {"sequence": "ACTTGTCG", "PBM E-score": 0.297},
      {"sequence": "ATAGTTTG", "PBM E-score": 0.274},
      {"sequence": "TATTGTGA", "PBM E-score": 0.0467},
      {"sequence": "TCACTTCA", "PBM E-score": -0.0878},
      {"sequence": "AAATATGA", "PBM E-score": 0.154},
      {"sequence": "AGTGTCTA", "PBM E-score": 0.188},
      {"sequence": "GTGGGACA", "PBM E-score": 0.455},
      {"sequence": "CAATTGAG", "PBM E-score": -0.0282},
      {"sequence": "ACATGTAT", "PBM E-score": 0.312},
      {"sequence": "AACCACAA", "PBM E-score": 0.042},
      {"sequence": "CGCGTGTA", "PBM E-score": 0.114},
      {"sequence": "CCGACAAG", "PBM E-score": 0.13},
      {"sequence": "GCTGTCCC", "PBM E-score": -0.0712},
      {"sequence": "AAGCAAGT", "PBM E-score": 0.00084},
      {"sequence": "ACCTAACG", "PBM E-score": -0.203},
      {"sequence": "CGACAACA", "PBM E-score": 0.204},
      {"sequence": "TTGGAAAA", "PBM E-score": 0.0431},
      {"sequence": "ACGGCCGT", "PBM E-score": -0.204},
      {"sequence": "GGATGGAC", "PBM E-score": 0.178},
      {"sequence": "AATGGCCT", "PBM E-score": -0.164},
      {"sequence": "AGTGGGGA", "PBM E-score": -0.185},
      {"sequence": "CTGACATA", "PBM E-score": 0.269},
      {"sequence": "GTGCTGAA", "PBM E-score": -0.191},
      {"sequence": "AAACCGCT", "PBM E-score": -0.0604},
      {"sequence": "ATTAGAGA", "PBM E-score": 0.00489},
      {"sequence": "AATTGTGT", "PBM E-score": -0.0542},
      {"sequence": "CGTGCTGC", "PBM E-score": -0.144},
      {"sequence": "CGCTGACA", "PBM E-score": 0.314},
      {"sequence": "AATGGGAC", "PBM E-score": 0.0849},
      {"sequence": "TCATGTCA", "PBM E-score": 0.252},
      {"sequence": "TGTCTGAA", "PBM E-score": 0.364},
      {"sequence": "AGATGTTC", "PBM E-score": 0.0457},
      {"sequence": "AAGTTGAT", "PBM E-score": 0.016},
      {"sequence": "ACCGGACT", "PBM E-score": 0.0676},
      {"sequence": "ATGTCTAG", "PBM E-score": 0.373},
      {"sequence": "TACAGGAA", "PBM E-score": 0.0582},
      {"sequence": "TGGGAGAA", "PBM E-score": -0.209},
      {"sequence": "GTACAATA", "PBM E-score": 0.332},
      {"sequence": "CAGGCGGA", "PBM E-score": 0.223},
      {"sequence": "ATATGTCG", "PBM E-score": 0.379},
      {"sequence": "ACACACCA", "PBM E-score": 0.183},
      {"sequence": "ATGACAAC", "PBM E-score": 0.311}
    ]}
  ]
}
